In all, about 410,000 compounds went through this assay and about 6,400 (1.6%) were called active. About 20% were inconclusive and are not listed. This excerpt belongs to a sample that is enriched for actives. Unmarked numbers belong to inactive results. The call rests on the fitted dose curve; in most records, active means well fitted inhibition curve with a large enough effect; inconclusive means small, poorly fitted or top-dose-only effect; inactive means no such curve, though single readings can be large or run the other way.
biological target: Glucagon-like peptide 1 receptor (Homo sapiens) (UniProt P43220); assay: qHTS of GLP-1 Receptor Inverse Agonists (Inhibition Mode); conditions: HEK293 GLP-1R CRE-luciferase, luminescence, 24 h, GLP-1R form is constitutively active; series mostly up to 38.3 µM; activity change, negative = inhibition: at the top concentration; further: nearly all actives have a fitted effect of over 55% in size
Sequence (P43220 whole entry, looked up): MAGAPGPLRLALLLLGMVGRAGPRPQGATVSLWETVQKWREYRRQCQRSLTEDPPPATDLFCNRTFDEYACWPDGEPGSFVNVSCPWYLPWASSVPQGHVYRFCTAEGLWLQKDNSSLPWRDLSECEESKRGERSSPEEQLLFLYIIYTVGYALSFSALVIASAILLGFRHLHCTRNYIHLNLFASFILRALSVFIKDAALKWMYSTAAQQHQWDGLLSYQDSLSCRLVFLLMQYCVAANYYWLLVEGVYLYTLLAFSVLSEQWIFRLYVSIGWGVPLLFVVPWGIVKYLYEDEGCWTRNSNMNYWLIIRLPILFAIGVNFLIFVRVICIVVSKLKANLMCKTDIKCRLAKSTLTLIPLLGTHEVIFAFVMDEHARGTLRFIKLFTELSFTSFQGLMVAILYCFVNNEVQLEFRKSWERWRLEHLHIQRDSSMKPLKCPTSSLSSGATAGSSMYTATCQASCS
Summary of the method: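 qHTS in 1536-well format: reporter HEK293 cells expressing constitutive GLP-1R activity in DMEM + 10% Nu serum, 24 hr with compounds at 37 deg C, luminescence read after 12 min with detection reagent.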
On the % scale 0 is the no-effect control and ±100 the full control effect; potency means the concentration at half of the fitted maximal effect.

| SMILES | activity change, negative = inhibition [%] | Potency |
| --- | --- | --- |
| Cc1c(C)n(Cc2ccc(Cl)cc2)c2ccc(C(=O)NCCc3ccc(S(N)(=O)=O)cc3)cc12 | -12.1 | – |
| COCCNC(=S)N(Cc1cccnc1)Cc1ccc(OC)c(OC)c1 | 14.6 | – |
| CN(Cc1ccccc1)C(=O)[C@@H]1CCCN1C(=O)[C@@H]1CCCN1C(=O)c1c(F)cccc1F | 11.3 | – |
| Cc1nc(C(F)(F)F)ccc1C(=O)N1CCC1(C)C(=O)NS(=O)(=O)c1ccccc1 (stereo not drawn) | 12.5 | – |
| CCc1cccc(C)c1NS(=O)(=O)c1ccc(-c2cc(C)no2)s1 | -48 | – |
| COC(=O)Nc1nc2ccc(Sc3ccccc3)cc2[nH]1 | – | 1.12 µM (active) |
| CC1(C)C(C=C(Cl)Cl)C1C(=O)N(Cc1ccc(Cl)cc1)C1CCS(=O)(=O)C1 (stereo not drawn) | – | 8.91 µM (active) |
| CCCCCN(C(=O)NC(=O)Nc1ccccc1OC)S(C)(=O)=O | -1.5 | – |
| CCn1ccnc1CN1CCCC(C(=O)c2ccc3c4c(cccc24)CC3)C1 (stereo not drawn) | – | 11.2 µM (active) |
| COCCCNC(=O)c1cccc2c(-c3ccc(O)c(OC)c3)coc12 | -6.91 | – |
| Cc1ccc(C)c(OCC(=O)N2CCN(C(=O)c3ccco3)CC2)c1 | 0 | – |
| CC(=O)Nc1ccc(SCC(=O)NC(=O)c2ccc(Cl)cc2)cc1 | -4.29 | – |
| Oc1ccc(/C=N/Nc2ccc(C(F)(F)F)cn2)cc1O | 20.3 | – |
| CSc1nsc(SC)c1NC(=O)OC1CCCCC1 | – | 7.08 µM (active) |
| Cc1nnc(SC(C)C(=O)c2c[nH]c3ccccc23)n1C1CC1 (stereo not drawn) | 20.7 | – |
| CCCC/C=C/c1cccc2nncn12 | 5.17 | – |
| CC(C)Nc1nc(N(c2ccccc2)c2ccccc2)nc(-n2ccnc2)n1 | 0.283 | – |
| CCCS(=O)(=O)NC(=O)C1(C)CCCN(C(=O)c2cc(C)on2)C1 (stereo not drawn) | 8.84 | – |
| Nc1cc(=O)c2[nH]cnc2[nH]1 | 2.06 | – |
| CCOC(=O)C1(S(=O)(=O)c2ccc(Cl)cc2)CCN(Cc2ccccc2)CC1 | -22.8 | – |
| COc1ccc([C@H]2C[C@@H](n3cc(COC(=O)c4ccccc4)nn3)[C@H](O)CN2C(=O)c2cccs2)cc1 | -28.9 | – |
| O=C(c1cccs1)N1CCN(Cc2ccc3c(c2)OCO3)CC1 | -17.2 | – |
| CC12c3ccccc3C(c3ccccc31)C1C(=O)N(Cc3cccnc3)C(=O)C12 (stereo not drawn) | – | 8.91 µM (active) |
| S=C(Nc1ccc(Cl)cc1Cl)N1CCCC1 | 7.41 | – |
| COCCNC(=S)N/N=C/c1c(C)[nH]c2ccccc12 | -22.1 | – |

| SMILES | activity change, negative = inhibition [%] | Potency |
| --- | --- | --- |
| CCc1nc2c(OCC(N)=O)cccn2c1N(C)C(=O)c1ccc(OC)cc1 | 21.3 | – |
| C[C@H](O)[C@@H]1C(=O)N2CCc3c([nH]c4ccccc34)[C@@H]2C[C@@H]1N(C)C(=O)Nc1ccc(F)cc1 | -27.5 | – |
| O=C(Nc1ccccc1-c1nc2ccccc2[nH]c1=O)c1cccs1 | 42.6 | – |
| Cc1ccc(CCNC(=O)CN2C(=O)CSc3ccc(S(=O)(=O)N4CCOCC4)cc32)cc1 | -35.8 | – |
| OCc1ccc(OCCCOc2cccc3cccnc23)cc1 | 25.8 | – |
| O=C1NC(O)CCN1C1CC(O)C(CO)O1 (stereo not drawn) | 16.9 | – |
| CC(C)(O)C1=C[N+](=O)CC=C1 | 4.83 | – |
| O=C(c1cc(C2CCCCN2S(=O)(=O)c2ccccc2)on1)N1CCOCC1 (stereo not drawn) | 24.4 | – |
| CN1OC[C@@H]2CN(C(=O)c3cccnc3)[C@H](c3ccc(N4CCCCC4)cc3)C[C@@H]21 | 22.9 | – |
| CCOc1ccc2[nH]c(=O)c(CN(CCCO)S(=O)(=O)c3ccc(F)cc3)cc2c1 | -22.2 | – |
| CC(C)c1ccc(CC(=O)N2CCC2(C)C(=O)NS(=O)(=O)c2ccc(C(C)(C)C)cc2)cc1 (stereo not drawn) | -23.7 | – |
| COCCNC(=O)c1ccccc1-c1nc(-c2ccccc2Cl)no1 | -3.04 | – |
| COC(=O)CNC(=O)c1cc(-c2ccncc2)nc2ccccc12 | 6.15 | – |
| CC1(C(=O)NS(=O)(=O)Cc2cccc(Cl)c2)CCN1C(=O)Cc1ccccc1 (stereo not drawn) | 2.44 | – |
| COc1ccc(CCNC(=O)Nc2ccc3c(c2)c(=O)n(C)n3C)cc1OC | 8 | – |
| Cc1cc2c(cc1C)N1C(=O)c3cc4ccccc4cc3NC(=O)C1C(=O)N2 (stereo not drawn) | 9.55 | – |
| CC(C)n1c(SCC(=O)Nc2ccccc2N2CCCCC2)nc2c1c(=O)n(C)c(=O)n2C | 8.86 | – |
| CC(C)(C)c1ccc(CN2C(=O)c3ccccc3S2(=O)=O)cc1 | – | 10 µM (active) |
| CCN(CC)S(=O)(=O)c1ccc(Cl)c(C(=O)NC(C)C(c2cccs2)N2CCCC2)c1 (stereo not drawn) | – | 5.62 µM (active) |
| CCCNC(=O)C[C@@H]1CC[C@@H]2[C@H](COC[C@H](O)CN2C(=O)c2cc(Cl)cc(Cl)c2)O1 | 10.5 | – |
| COc1cc(SC)ccc1C(=O)Nc1nc(C)cs1 | – | 1.12 µM (active) |
| CCCc1ccc(-c2csc(NC(=O)Cc3cccs3)n2)cc1 | -59.4 | – |
| O=C(NCC(O)c1nc2ccccc2[nH]1)c1ccc(Br)cc1 (stereo not drawn) | 16.8 | – |
| C[C@]12c3[nH]c4ccc(Cl)cc4c3CCN1C(=O)[C@@H](CC(=O)NCCCn1ccnc1)C[C@@H]2C(=O)N1CCOCC1 | 2.69 | – |
| Cc1[nH]c2ccccc2c1C(=O)C(=O)NCc1nnnn1-c1cccc(F)c1 | 9.36 | – |

| SMILES | activity change, negative = inhibition [%] | Potency |
| --- | --- | --- |
| c1ccc2c(CCN3CCNC[C@H]3Cc3cccc4ccccc34)cccc2c1 | -11.6 | – |
| CCc1nc2ccc(C(=O)N(C)Cc3ccco3)cn2c1N(C)C(=O)Cc1ccccc1 | -3.62 | – |
| Cc1cc(NC(=O)c2ccc(F)cc2)ccc1NC(=O)c1ccco1 | -2.68 | – |
| Cc1nc(N2CCC(C)CC2)c2c(C)c(C(=O)Nc3cc(F)ccc3C)sc2n1 | – | 10 µM (active) |
| CCOc1cccc(C(=O)Nc2nnc(-c3cccs3)s2)c1 | 25.6 | – |
| CCOc1ccc(S(=O)(=O)NCCC(=O)NNC(=O)c2ccc(F)cc2)cc1 | -3.11 | – |
| C/C(=N/NC(=S)Nc1ccccc1)c1ccc2c(c1)OCO2 | – | 3.16 µM (active) |
| Cc1cccc(C(=O)N2CCN(S(=O)(=O)N3CCCCC3)CC2)c1 | -24.5 | – |
| COc1ccc(NC(=S)N2CCC(NC(=O)c3cccc(F)c3)CC2)cc1 | 10.9 | – |
| Cc1ccc(S(=O)(=O)NC(=O)Nc2nc(-c3ccc(F)c(F)c3)cs2)cc1 | 5.25 | – |
| CCCNC(=O)c1cc2c(c(-c3cccc(-c4ccc(C#N)cc4)c3)n1)[C@@H](CCO)N(C(=O)CC)C2 | -24.4 | – |
| CCc1ccccc1NC(=S)Nc1cc(OC)c(NC(=O)C(C)C)cc1OC | -3.86 | – |
| CC1C(=O)N(Cc2cn(CC3CCCCC3)nn2)CCS(=O)(=O)N1Cc1ccc(-c2cccc(N(C)C)c2)cc1 (stereo not drawn) | -14 | – |
| OC(COc1ccc(F)cc1Cl)CN1CCc2ccccc2C1 (stereo not drawn) | – | 10 µM (active) |
| Oc1cccc(/C=N/Nc2ccc(Cl)nn2)c1O | – | 1.12 µM (active) |
| CC1(C(=O)Nc2cccc(Oc3ccccc3)c2)CCN1Cc1ccccc1Cl (stereo not drawn) | – | 10 µM (active) |
| O=C(NCCC1=CCCCC1)C1CCN(Cc2cnn(-c3ccccc3)c2-n2cccc2)CC1 | – | 4.47 µM (active) |
| CCOC(=O)N1CCN(C(c2ccnc3ccccc23)c2nnnn2-c2c(C)cccc2C)CC1 (stereo not drawn) | -20.8 | – |
| CCc1cccc(NC(=O)CSc2nccn2C)c1 | 0.0761 | – |
| COc1c(C)cc(C(O)c2ncc(-c3cccc(C(F)(F)F)c3)[nH]2)cc1C (stereo not drawn) | – | 12.6 µM (active) |
| CC1(C(=O)Nc2ccc3c(c2)OCCO3)CSCC(=O)N1CCOc1ccccc1 (stereo not drawn) | -16.3 | – |
| CSc1ccc(CN2CCC2(C)C(=O)Nc2ccc(C)c(O)c2)cc1 (stereo not drawn) | -23.4 | – |
| COc1ccc(C(C(=O)Nc2c(C)cccc2C)N2CCN(c3ccc(C)cc3)CC2)cc1 (stereo not drawn) | 3.35 | – |
| C[C@H]1CN([C@@H](C)CO)C(=O)CCCn2nncc2CO[C@@H]1CN(C)Cc1ccc(Oc2ccccc2)cc1 | -3.26 | – |
| O=C(NCCO)c1cccc(-c2cccc3nccn23)c1 | – | inactive |

| SMILES | activity change, negative = inhibition [%] | Potency |
| --- | --- | --- |
| CCc1nc(SCC(=O)Nc2ccccc2OC)n[nH]1 | 9.23 | – |
| c1ccc(Cc2c(-c3ccco3)nc3c4ccccc4ccn23)cc1 | -57 | – |
| O=C(Nc1ccc(F)cc1)C(CCc1ccccc1)N1CCN(CC(=O)N2CCCC2)CC1 (stereo not drawn) | 15.1 | – |
| C=CCOC(=O)N1CCC2CC1c1cc(-c3ccc(OC)cc3)ccc12 (stereo not drawn) | – | 10 µM (active) |
| COc1cccc(NC(=O)C2(C)CCN2C(=O)CCC2CCCC2)c1 (stereo not drawn) | -23.3 | – |
| COc1ccc(S(=O)(=O)N[C@@H]2C=C[C@@H](CC(=O)N3CCc4ccccc4C3)O[C@@H]2CO)cc1 | 5.11 | – |
| CC1(C(=O)Nc2ccc3c(c2)OCCO3)CCN1C(=O)Cc1cc(F)ccc1F (stereo not drawn) | 18.6 | – |
| O=C(C=CC(=O)Nc1ccc(F)cc1F)Nc1ccc(F)cc1F | 16.9 | – |
| COc1ccc(CN2C[C@H]3CON(C)[C@H]3C[C@H]2c2ccc(-c3cccc(F)c3)cc2)cc1 | 11.3 | – |
| COc1ccc(CN2CCn3ncc(C(=O)Nc4ccc(Cl)cc4Cl)c3C2=O)cc1 | -16.2 | – |
| CCOc1ccc(CCN2C(=O)C(=O)N([C@@H](Cc3ccc(O)cc3)CN3CCC[C@H]3CN3C(=O)C(=O)NC[C@@H]3CC(C)C)C[C@@H]2Cc2ccccc2)cc1 | 3.91 | – |
| CCc1noc(C)c1C(=O)Nc1nc2ccc(OC)cc2s1 | 0.249 | – |
| COc1ccc2[nH]c(=O)c(CN(Cc3cccnc3)S(=O)(=O)c3ccccc3F)cc2c1 | – | 5.01 µM (active) |
| O=C(NNc1ccccc1Cl)C(O)(c1cccc(C(F)(F)F)c1)c1cccc(C(F)(F)F)c1 | – | 3.98 µM (active) |
| COc1ccc(CN2CCC(C)(Oc3cccc(F)c3)C2)c2ccccc12 (stereo not drawn) | – | 11.2 µM (active) |
| O=C(c1ccc(Cl)cc1)c1ccc(OCC(O)CN2CCCCC2)cc1 (stereo not drawn) | – | 5.01 µM (active) |
| CC(=O)c1nn(-c2ccccc2)c(=Nc2ccccc2)cc1C | 1.43 | – |
| C[C@H]1CN([C@@H](C)CO)C(=O)CCCn2cc(nn2)CO[C@@H]1CN(C)S(=O)(=O)c1cccs1 | 15.3 | – |
| Cn1c(=O)c2c(nc(SCC(=O)Nc3ccccc3N3CCCCC3)n2C)n(C)c1=O | 116 | – |
| CCc1nc2ccc(C(=O)NC3CCN(Cc4ccccc4)CC3)cn2c1N(C)CCN1CCOCC1 | 7.53 | – |
| CC(C)(C)NC(=O)Cn1nnc(-c2ccccc2Cl)n1 | 5.53 | – |
| CN(C(=O)COC(=O)CNC(=O)C12CC3CC(CC(C3)C1)C2)c1ccccc1 | 21.8 | – |
| CC(C)C1CC2=C(C(=O)OC(C)(C)O2)C(c2ccc(F)cc2)O1 (stereo not drawn) | -19.2 | – |

From PubChem BioAssay AID624417 (National Center for Advancing Translational Sciences (NCATS), 2012)
